Source: PubChem (National Center for Advancing Translational Sciences (NCATS))
TRHR PAM – qHTS for Small Molecule Agonists and Allosteric Enhancers of Human TRH Receptor: Primary Screen for Enhancers; Thyrotropin-releasing hormone receptor (Homo sapiens), P34981; TRHR cells, fluo-8 calcium fluorescence, EC20 TRH enhancement; enhancement, % at 2 µM; hit rate 0.66% among 360,000; AID 493056, 2011; in the data active = enhancement above about 30%; note: 0% is about no effect
Target sequence (P34981 whole entry, looked up): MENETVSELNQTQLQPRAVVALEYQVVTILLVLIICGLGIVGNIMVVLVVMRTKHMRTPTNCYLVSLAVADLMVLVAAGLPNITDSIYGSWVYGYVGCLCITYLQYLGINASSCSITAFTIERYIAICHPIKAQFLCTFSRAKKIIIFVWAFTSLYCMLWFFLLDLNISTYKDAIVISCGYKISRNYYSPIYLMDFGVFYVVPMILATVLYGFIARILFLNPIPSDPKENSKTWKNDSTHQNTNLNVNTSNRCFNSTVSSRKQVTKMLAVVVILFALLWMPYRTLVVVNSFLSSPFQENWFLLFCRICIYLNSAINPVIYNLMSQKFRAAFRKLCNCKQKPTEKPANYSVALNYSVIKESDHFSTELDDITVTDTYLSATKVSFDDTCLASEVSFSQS
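Enhancer read-out: after compound pinning and an initial kinetic agonist-mode read, an EC20 of TRH (10 nM final) was injected and fluo-8 calcium signal (Ex 480/Em 530) followed at 1 s/cycle for 100 cycles in TRHR-expressing cells.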
TRHR ag – qHTS for Small Molecule Agonists and Allosteric Enhancers of Human TRH Receptor: Primary Screen for Agonists. Thyrotropin-releasing hormone receptor (Homo sapiens), P34981. TRHR cells, calcium flux fluo-8, FDSS agonist mode. activation, % at 2 µM. hit rate 0.18% among 360,000. AID 493084, 2011; note: 0% is about no effect
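Agonist-mode FDSS calcium read (Ex 480/Em 530, 1 s cycles) in 1536-well TRHR cells with fluo-8 dye, after 10-cycle baseline and 23 nL compound addition; TRH at EC20 (10 nM final) added afterwards for the enhancer phase.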
D1 potentiator – Potentiators of Human D1 Dopamine Receptor: qHTS; HEK293 TREx D1 cells, calcium flux, dopamine EC20 potentiation; hit rate 0.036% among 360,000; potentiation, % at 10 µM; in the data active = potentiation above about 30%; note: 0% is about no effect
D1 agonist – Allosteric Agonists of the Human D1 Dopamine Receptor: qHTS | D(1A) dopamine receptor (Homo sapiens), P21728 | AID 504660, 2011 | activation, % at 2 µM | HEK293 T-REx D1 cells, calcium flux, agonist mode | hit rate 1% among 360,000; note: 0% is about no effect
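Agonism was scored from calcium flux recorded over 180 s (1 read/s) after pintool compound addition, following a 10-cycle baseline. Cells were inducible force-coupled HEK293 TREx D1, plated overnight at 30 C and loaded with no-wash calcium dye.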
D1 antagonist – Antagonist of Human D 1 Dopamine Receptor: qHTS | activity change, negative = inhibition, % at 10 µM | AID 504652, 2011 | hit rate 3.2% among 360,000 | HEK293 TREx D1 cells, calcium flux, dopamine EC80; active compounds read low; in the data active = activity change below about -30%; note: % is set by controls: 0 for no effect and ±100 for the full control effect
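Calcium flux readout: force-coupled, inducible Hek293 Trex D1 line, cells induced overnight at 30 C with tetracycline, dye-loaded 30–90 min at RT. Antagonism scored against EC80 dopamine challenge given 180 s after compound.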
* marks the source's active call; other numbers are inactive results; x = no result shown. Rows were chosen to be rich in hits. Some 4.7% of all compounds tested hit in one or more screens of this group. Cut-off read from the data, not from the text of the source, unless noted: active = activation above about 30%; inactive = the rest.

SMILES | TRHR PAM | TRHR ag | D1 potentiator | D1 agonist | D1 antagonist
CCc1cccc(C)c1NC(=O)c1cnn(-c2ccc(F)cc2)c1-n1cccc1 | 2 | -2 | -1 | 5 | 19
O=C(NCCCn1ccnc1)/C(=C/c1ccc(Cl)cc1)NC(=O)c1ccccc1 | -2 | -1 | x | 2 | 6
COC(=O)c1ccc(/C=N/OCC(=O)NCc2ccc(F)cc2)cc1 | -1 | -1 | -4 | 1 | -51*
Cc1ccc(S(=O)(=O)CCC(=O)c2cccc([N+](=O)[O-])c2)cc1 | -3 | -1 | -12 | 4 | -32*
O=C(O)c1ccccc1C(=O)c1ccc(Br)s1 | -4 | 0 | 2 | 3 | -34*
Cc1ccc(N(C(C)C(=O)N2CCCC2)S(C)(=O)=O)cc1 (stereo not given) | -7 | 0 | 4 | 1 | -32*
Cc1nc2cc3ccccc3cc2n1C | 5 | 0 | 1 | 0 | 3
CCOC(=O)c1ccc(NC(=O)CC2S/C(=N/N=C/c3c[nH]c4ccccc34)NC2=O)cc1 (stereo not given) | 5 | 0 | 2 | 1 | -36*
CCOC(=O)CN(C(=O)CSc1nnc(COc2ccc(OC)cc2)n1C)c1ccccc1 | 3 | -1 | -3 | -1 | -46*
Cc1ccc(CNC(=O)C(=O)NCC(c2cccs2)S(=O)(=O)c2cccs2)cc1 (stereo not given) | -2 | 0 | -3 | 2 | x
CCn1c(/C=C/c2ccc(O)c(O)c2)nc2ccccc2c1=O | 34* | 8 | 1 | 2 | 2
O=C(Cc1ccccc1Cl)Nc1cccc(S(=O)(=O)N2CCCCCC2)c1 | 3 | 2 | 2 | 4 | 1
CC(=O)OCCn1c2nc(=O)[nH]c(=O)c-2nc2cc(C)c(C)cc21 | 124* | 161* | 30 | 482* | 5
Cc1ccc(NC(=O)[C@H](CSCc2ccccc2)N2Cc3ccccc3C2=O)cc1 | -3 | 0 | 0 | 4 | -34*
Cc1ccc(NC(=O)c2cnn3c(C(F)F)cc(-c4ccccc4)nc23)c(C)c1 | 6 | 0 | -5 | 0 | 0
CCCC(=O)N1CCN(c2nc3ccccc3s2)CC1 | 3 | 1 | -5 | 4 | 7
O=C(COc1ccc(/C=N/NC(=O)c2ccncc2)cc1)Nc1cccc([N+](=O)[O-])c1 | 0 | 0 | -9 | 0 | -32*
Cc1ccc(C(C)n2cc(C(=O)NCc3ccccn3)nn2)cc1 (stereo not given) | 0 | 4 | -6 | 33* | 15
O=c1cc(-c2ccccc2)nc(Cc2c(Cl)cccc2Cl)[nH]1 | 31* | 1 | -1 | 4 | 30
Cc1cc2c(s1)c1cnn(Cc3ccc(OC(F)F)cc3)c(=O)c1n2C | 1 | 0 | 0 | 0 | -3
COc1ccc(Cl)cc1Nc1ncnc2c1nc1n2CCCC1 | -5 | 0 | 2 | 0 | -13
CCCn1c(=O)c2ccccc2n2c(SC(C)C(N)=O)nnc12 (stereo not given) | -1 | 0 | 1 | -1 | 15
Cc1ccc(S(=O)(=O)c2cnc(SCC(=O)Nc3ccc4c(c3)OCCO4)[nH]c2=O)cc1 | 4 | 0 | 0 | 1 | 2
COc1cc(C(=O)NNC(=O)C2CSC3(C)CCC(=O)N23)cc(OC)c1OC (stereo not given) | 1 | 3 | -3 | 3 | -40*
COc1cccc(OC)c1C(=O)Nc1sc2c(c1C(N)=O)CCN(Cc1ccccc1)C2 | 2 | 11 | -4 | 20 | 8
SMILES | TRHR PAM | TRHR ag | D1 potentiator | D1 agonist | D1 antagonist
C[C@@H]1CN(S(=O)(=O)c2ccc3c(c2)OCCO3)CCN1S(=O)(=O)c1c(F)cccc1F | 0 | 0 | 1 | 2 | -33*
NC(=O)C1CCN(C(=O)Nc2csc3ccccc23)CC1 | -8 | 1 | 3 | 0 | -61*
COc1ccc(C(=O)Nc2ccc3c(c2)nc(CCNC(C)=O)n3C)cc1 | 31* | 1 | 1 | 3 | -5
Nc1ncc(Br)cc1S(=O)(=O)Nc1cc(C(F)(F)F)cc(C(F)(F)F)c1 | -7 | 4 | -6 | 19 | -34*
O=C(NC1CCCN(Cc2ccc(Cl)cc2)C1)C1CCC1 (stereo not given) | 31* | -2 | -3 | 2 | -7
O=C1/C(=C\c2ccco2)SC(=S)N1c1ccc(O)cc1 | 3 | 0 | -2 | 3 | -31*
Cc1ccc(S(=O)(=O)NCCC(=O)N2CCCCC2)cc1 | -5 | 0 | 0 | -1 | 3
N#CC1=C(S)N(c2ccc(F)cc2)C(c2ccco2)NC1=O (stereo not given) | 5 | 0 | -4 | 4 | -2
CCN(CC)c1ccc2cc(C(N)=O)c(=N)oc2c1 | 1 | 25 | 4 | 27 | -3
Cc1ccc(S(=O)(=O)N(C)C)cc1NC(=S)NC(C)CCCC(C)C (stereo not given) | -1 | 0 | -4 | 6 | -12
CCN(C(=O)c1cccn(Cc2ccccc2C)c1=O)c1ccccc1 | 2 | 0 | -1 | 2 | 13
COc1ccc(OC(C)C(=O)NCc2nc(-c3ccc(Cl)cc3)no2)cc1 (stereo not given) | 11 | 1 | -2 | 17 | 9
CC(=O)NS(=O)(=O)c1ccc(NC(=O)C2c3ccccc3Oc3ccccc32)cc1 | 33* | 2 | 0 | 0 | -8
COc1ccccc1CNC(=O)c1ccc(CSc2nc3ccncc3n2Cc2cccc(F)c2)cc1 | -8 | 0 | -7 | 8 | -16
Cc1ccc(C(=O)NC(=S)NNC(=O)COc2ccccc2C)cc1 | 2 | 4 | 2 | 31* | 3
N=c1c2c(n(Cc3ccc(F)cc3)c3c1CCC3)CCCC2 | -2 | 0 | -9 | 3 | -30*
CCCOc1cc(NCc2ccccc2)c2ncn(C(C)C)c2c1 | 6 | 0 | 15 | 33* | 43
O=C(NNC(=S)NC(=O)c1cccnc1)c1ccc(Cl)cc1 | 0 | -1 | 1 | 0 | 8
CN(c1ccccc1)S(=O)(=O)c1cccc(NC(=O)c2cc(=O)c3ccccc3o2)c1 | -1 | 0 | -6 | 4 | -34*
COc1ccc(-c2cc(C(F)(F)F)c(C#N)c(SCC(=O)Nc3ccc(F)cc3)n2)cc1 | 1 | 5 | -4 | 10 | 7
CCN(CC)CCNCC(O)(c1ccc(Cl)cc1)c1ccc(Cl)cc1 | -4 | 5 | -7 | 32* | -28
Cc1ccc(-c2c(C#N)c(N)nc3c2CCCC3)o1 | 4 | 0 | 0 | 39* | 24
O=C(c1ccc(F)cc1)N1CCCC(c2nc(-c3ccncc3)no2)C1 (stereo not given) | -4 | 0 | -2 | 12 | 14
CCOC(=O)Cn1c(=O)oc2cc(S(=O)(=O)N3CCN(c4ccc(C(C)=O)cc4)CC3)ccc21 | 5 | 1 | -5 | 9 | -43*
Cc1ccccc1Nc1c(-c2ccccn2)nc2ccccn12 | 12 | 0 | 0 | 3 | -2
